Test results taken from PubChem BioAssay (NCI).
About 83,000 compounds went through this panel and 20% of them were active in at least one assay; those are over-represented in the sample as a whole.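 Percent growth is the endpoint: 0 to 100 indicates growth inhibition (40 means 60% inhibition), 0 means no net growth, and negative values indicate cell death.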 Unmarked numbers belong to inactive results. Activity calls are given as the source filed them. How the source made its calls: active means growth percent below 10; inactive means the rest.

Legend:
Experiment in all cases: NCI-60 one-dose screen, 48 h (100 = growth as untreated, 0 = no growth, -100 = all killed)
Conditions in all cases: 10 µM unless noted
[1] = tested on: NCI-H23 lung
[2] = tested on: NCI-H226 lung
[3] = tested on: NCI-H322M lung
[4] = tested on: HOP-62 NSCLC
[5] = tested on: NCI-H460 lung
[6] = tested on: HOP-92 NSCLC
[7] = tested on: NCI-H522 lung
[8] = tested on: A549/ATCC NSCLC
[9] = tested on: 786-0 renal
[10] = tested on: COLO 205 colon
[11] = tested on: DU-145 prostate
[12] = tested on: MALME-3M melanoma
[13] = tested on: MDA-MB-231 breast
[14] = tested on: RXF 393 renal
[15] = tested on: SF-268 CNS
[16] = tested on: SF-295 CNS
[17] = tested on: SF-539 CNS
[18] = tested on: UACC-257 melanoma
[19] = tested on: M14 melanoma

Cc1nc(Nc2ccc(F)c(Cl)c2)sc1C(=O)O
growth [1]: 15.7%
growth [2]: 26.9%
growth [3]: 54.3%
growth [4]: 27.3%
growth [5]: 18.1%
growth [6]: -23.8% (active)
growth [7]: -9.27% (active)
growth [8]: 12.9%
growth [9]: 19.6%
growth [10]: 5.72% (active)
growth [11]: 28.2%
growth [12]: 30.8%
growth [13]: -19.8% (active)
growth [14]: 15.4%
growth [15]: 29.3%
growth [16]: 15.2%
growth [17]: 24.4%
growth [18]: 4.37% (active)
growth [19]: 19.2%

N#Cc1nnn(-c2ccc(S(N)(=O)=O)cc2)c1NCC(=O)c1ccccc1
growth [1]: 98%
growth [2]: 88.2%
growth [3]: 91.2%
growth [4]: 91.7%
growth [5]: 101%
growth [6]: 86.6%
growth [7]: 83.9%
growth [8]: 93.3%
growth [9]: 102%
growth [10]: 104%
growth [11]: 106%
growth [12]: 96.4%
growth [13]: 95.1%
growth [14]: 113%
growth [15]: 93.6%
growth [16]: 100%
growth [17]: 116%
growth [18]: 88.4%
growth [19]: 97.5%

COc1ccc2cc(-c3nn(-c4ccc(C(=O)O)cc4)cc3CO)ccc2c1
growth [1]: 97.9%
growth [2]: 99.7%
growth [3]: 97%
growth [4]: 104%
growth [5]: 99.1%
growth [6]: 102%
growth [7]: 82.6%
growth [8]: 102%
growth [9]: 99.6%
growth [10]: 114%
growth [11]: 103%
growth [12]: 106%
growth [13]: 111%
growth [14]: 122%
growth [15]: 86.3%
growth [16]: 99.1%
growth [17]: 93.1%
growth [18]: 103%
growth [19]: 98.7%

COc1cc(/C=C/C(=O)Nc2cccnc2Nc2ccc(F)cc2)cc(OC)c1OC
growth [1]: 99.6%
growth [2]: 99%
growth [3]: 107%
growth [4]: 103%
growth [5]: 112%
growth [6]: 74.8%
growth [7]: 48.9%
growth [8]: 70.1%
growth [9]: 92.8%
growth [10]: 113%
growth [11]: 110%
growth [12]: 110%
growth [13]: 93.5%
growth [14]: 108%
growth [15]: 102%
growth [16]: 94.2%
growth [17]: 95.2%
growth [18]: 62.9%
growth [19]: 103%

O=C(CCCCC(=O)N/N=C\c1ccccc1O)N/N=C\c1ccccc1O
growth [1]: 58.4%
growth [2]: 52.9%
growth [3]: 27.5%
growth [4]: 39.1%
growth [5]: 12.2%
growth [6]: 64.4%
growth [7]: 46.4%
growth [8]: 48.9%
growth [9]: 19.6%
growth [10]: 35.4%
growth [11]: 45.1%
growth [12]: 32.6%
growth [13]: 50%
growth [14]: 43.4%
growth [15]: 40%
growth [16]: 37.9%
growth [17]: 19%
growth [18]: 26%
growth [19]: 20.9%

CCN(CC)c1ccc2c(c1)Oc1nc(N)c(C#N)c(N)c1C2Sc1ccc(SC)cc1 (configuration not stated)
growth [1]: -22.7% (active)
growth [2]: -46.9% (active)
growth [3]: -15.1% (active)
growth [4]: -25.3% (active)
growth [5]: -15.3% (active)
growth [6]: -12.5% (active)
growth [7]: -50.8% (active)
growth [8]: -2.37% (active)
growth [9]: -39.1% (active)
growth [10]: -73.6% (active)
growth [11]: -48% (active)
growth [12]: -15.9% (active)
growth [13]: -39.3% (active)
growth [14]: -67.6% (active)
growth [15]: 4.56% (active)
growth [16]: -54.2% (active)
growth [17]: -71.8% (active)
growth [18]: 55.6%
growth [19]: -42.3% (active)

CC(O)CN(CC(C)O)c1ccc2c(c1)Cc1cc([N+](=O)[O-])ccc1-2 (configuration not stated)
growth [1]: 93.5%
growth [2]: 101%
growth [3]: 65.8%
growth [4]: 102%
growth [5]: 104%
growth [6]: 88.7%
growth [7]: 80%
growth [8]: 119%
growth [9]: 107%
growth [10]: 104%
growth [11]: 101%
growth [12]: 83.7%
growth [13]: 99.6%
growth [14]: 105%
growth [15]: 85.2%
growth [16]: 90.3%
growth [17]: 92.4%
growth [18]: 125%
growth [19]: 106%

Clc1ccc2c(NCCCNc3nc(-n4ccnc4)nc4ccccc34)ccnc2c1
growth [1]: 96.1%
growth [2]: 90.4%
growth [3]: 94.7%
growth [4]: 83%
growth [5]: 95.2%
growth [6]: 58%
growth [7]: 89%
growth [8]: 92.3%
growth [9]: 77.6%
growth [10]: 87.7%
growth [11]: 94.8%
growth [12]: 102%
growth [13]: 83.2%
growth [14]: 81%
growth [15]: 89%
growth [16]: 89.6%
growth [17]: 76.1%
growth [18]: 94.2%
growth [19]: 95.1%
